Measurements as given in paper PMC9838217, “Structure of SALL4 zinc finger domain reveals link between AT-rich DNA binding and Okihiro syndrome”.
Where a chain is given by its changes, count along the chain named.

What was measured:
[1] = target: T1, SALL4 ZFC4 R900W (HT-SELEX) (Mus musculus, UniProt Q8BX22 870-940, R900W); assay: HT-SELEX; high values mean tight binding; details: protein: recombinant; vector His6-GST; dsDNA, one strand shown
T1 sequence: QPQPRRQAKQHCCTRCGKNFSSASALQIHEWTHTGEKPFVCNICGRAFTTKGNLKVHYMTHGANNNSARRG
Summary of the method: (§1)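 Residues 870–940 of mouse SALL4, forming zinc finger cluster 4, were expressed recombinantly, purified, and 1 µg was incubated with library DNA (1.5 µg first cycle, 200 ng later) in 100 µl of 10 mM Tris–HCl pH 7.5, 50 mM NaCl, poly(dI-dC) and DTT for 10 min at room temperature. Washed Ni2+ bead-captured complexes were PCR-amplified and reselected for up to 6 cycles in triplicate, and the products were sequenced on MiSeq and scanned for 6-mers. Binding signal is the fold change in each canonical k-mer's read fraction compared with the initial random library.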

[2] = target: T2, SALL4 ZFC4 G921D (HT-SELEX) (Mus musculus, UniProt Q8BX22 870-940, G921D); assay: HT-SELEX; high values mean tight binding; details: protein: recombinant; vector His6-GST; dsDNA, one strand shown
T2 sequence: T1 sequence with W31R, G52D
Summary of the method: as §1

Sequence	binding signal [1] [fold-change vs cycle 0]	binding signal [2] [fold-change vs cycle 0]
ACCGCA	0.267 ± 0.0189	0.39 ± 0.0525
CACGCA	0.282 ± 0.00613	0.422 ± 0.056
CCCGCG	0.0543 ± 0.006	0.134 ± 0.057
GAACTA	1.48 ± 0.0646	1.37 ± 0.112
CCCGCA	0.139 ± 0.0116	0.246 ± 0.066
CTGGCC	0.139 ± 0.00982	0.255 ± 0.0712
